# Compound activity: PubChem, National Center for Advancing Translational Sciences (NCATS)
# FLuc counter – firefly luciferase modulation, counter-screen for miR-21 project; P08659; purified FLuc, Km substrates, luminescence inhibition; Potency, µM (titrated, usually from 57.5 µM), inactives show at the highest dose activity change, negative = inhibition, actives largely listed as inhibitors; 6.9% of 360,000 active;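 further: plate controls were vehicle for no effect and reference inhibitor for full effect; nearly all actives have a fitted effect of over 55% in size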
# Target sequence (P08659 whole entry, looked up): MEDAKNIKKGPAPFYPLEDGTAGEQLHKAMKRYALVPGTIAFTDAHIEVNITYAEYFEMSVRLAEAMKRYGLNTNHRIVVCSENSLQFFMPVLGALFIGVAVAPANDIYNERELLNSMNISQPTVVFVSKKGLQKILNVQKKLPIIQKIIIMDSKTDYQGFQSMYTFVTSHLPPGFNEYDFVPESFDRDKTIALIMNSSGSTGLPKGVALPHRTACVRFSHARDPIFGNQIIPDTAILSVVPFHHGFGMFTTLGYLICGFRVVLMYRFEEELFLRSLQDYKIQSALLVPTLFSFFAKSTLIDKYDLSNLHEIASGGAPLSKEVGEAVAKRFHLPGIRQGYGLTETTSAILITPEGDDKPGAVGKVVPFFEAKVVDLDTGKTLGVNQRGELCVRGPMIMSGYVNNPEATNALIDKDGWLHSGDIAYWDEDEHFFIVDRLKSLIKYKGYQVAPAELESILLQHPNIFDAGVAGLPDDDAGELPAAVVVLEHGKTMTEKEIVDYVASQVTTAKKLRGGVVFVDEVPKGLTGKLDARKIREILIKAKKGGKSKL
#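 Biochemical qHTS of compounds, final roughly 60 µM downward over six points, against 10 nM purified firefly luciferase using Km concentrations of substrates (10 uM D-luciferin, 10 uM ATP) in Tris acetate pH 7.5 buffer; luminescence output.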
# ELG1 genotoxic – genotoxicity induction in ELG1-luciferase HEK293T cells. HEK293T ELG1-luciferase reporter, luminescence, 16 h. Potency, µM (series often up to 46 µM), inactives show top-dose activity change, positive = activation, actives largely listed as activators. 1.3% of 330,000 active; further: % of control where 0% means no effect; nearly all actives have a fitted effect of over 60% in size
#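 Cells (2,000/well) expressing the ELG1-luciferase fusion are dosed by pin tool and kept 16 hr at 37 °C, 5% CO2. Signal comes from ONE-Glo luciferase reagent after 30 min at room temperature.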
# uPA generation – inhibitors of cell surface uPA generation; cell surface uPA generation assay, qHTS; Potency, µM (doses to about 38.3 µM), for the others: top-dose activity change, negative = inhibition, actives largely listed as inhibitors; 0.31% of 330,000 active; active means well fitted inhibition curve with a large enough effect; inconclusive means small, poorly fitted or top-dose-only effect; inactive means no such curve, though single readings can be large or run the other way; tested in mouse RAW 264.7 cells; further: on the % scale 0 is the no-effect control and ±100 the full control effect; nearly all actives have a fitted effect of over 55% in size
# Rab9 prom act – activators of Rab9 promoter | 2.8% of 320,000 active | Potency, µM (top dose mostly 9.22 µM), for inactives: at the top dose activation, negative = inhibition, most hits filed as activators | Huh7 Rab9 promoter-luciferase reporter, luminescence, 24 h; further: % of control where 0% means no effect; nearly all actives have a fitted effect of over 60% in size
#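 Huh7 cells stably carrying a Rab9 promoter-luciferase reporter, 1500 cells per well in OP-MEM I with 10% FBS, treated with compound 24 hours at 37C. Luciferase activity read by luminescence after 10 minutes with Amplite reagent.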
# NPC1 promoter act – activators of NPC1 promoter. AID 485313. Potency, µM (doses to about 9.22 µM), for inactives: top-dose activation, hits mostly activators. Huh7 NPC1 promoter luciferase reporter, 24 h. 2.4% of 320,000 active; further: % of control where 0% means no effect; nearly all actives have a fitted effect of over 60% in size
#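 Quantitative HTS used a cell-based reporter: Huh7 cells stably bearing the NPC1 promoter upstream of luciferase were treated with compounds for 24 h, and promoter activation was read as luminescence.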
# SMN2 splice enh – increases expression of the SMN2 splice variant. Potency, µM (series often up to 46.1 µM), inactives show top-dose activity change, positive = activation, usual class: activators. HEK293 SMN2-luciferase splicing reporter, luminescence, 30-36 h. 2.8% of 210,000 active. AID 1458; further: % of control where 0% means no effect; nearly all actives have a fitted effect of over 55% in size
#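 HEK293 cells carry an SMN2 […]–luciferase reporter in which exon 7 inclusion puts luciferase in frame. Cells were plated 10-12 h before compound addition, then incubated 30-36 h at 37C. ONE-Glo luminescence was read; sodium butyrate at 4.5 mM final served as control.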
# * hit, by the source's call; ? = inconclusive; · = no result shown; [ ] = remark or other dose. Rows were chosen to be rich in hits. Some 7.3% of all compounds tested hit in one or more screens of this group. Unless noted, the call rests on the fitted dose curve; in most records, active means well fitted curve in the direction sought with a large enough effect; inconclusive means small, poorly fitted or top-dose-only effect, or another doubt; inactive means no such curve, though single readings can be large; an effect the other way counts as inactive or inconclusive. Potency means the concentration at half of the fitted maximal effect.
SMILES,FLuc counter,ELG1 genotoxic,uPA generation,Rab9 prom act,NPC1 promoter act,SMN2 splice enh
O=C(Nc1nc2ccccc2s1)c1cnccn1,2.13µM*,0.461µM*,-12.7%,0.316µM*,1.12µM*,6.31µM*
O=C(NCCc1csc(-c2ccc(F)cc2)n1)C(=O)Nc1ccc(Cl)cc1,-1.6%,·,·,·,·,·
COc1ccc(C)cc1NC(=O)Nc1cccc(OCc2cc(=O)n3ccc(C)cc3n2)c1,2.69µM*,·,·,·,·,·
Cc1ccc(Nc2c(-c3ccc(N(C)C)cc3)nc3ccccn23)cc1,7.57µM*,·,·,·,·,14.6%
CCOc1ccccc1NC(=O)Cn1c(=O)n(-c2ccc(F)cc2)c(=O)c2sc3ccccc3c21,-1.9%,·,·,·,·,-4.3%
CC(C)S(=O)(=O)C1=NSC2=NC(=O)/C(=C\c3ccc(-c4cccc(C(=O)O)c4)o3)C(=N)N21,13.5µM*,-9.2%,-2.2%,-2.6%,-3.0%,1.4%
CCCNc1ncnc2c1cnn2-c1ccc(OC)cc1,5.36µM*,2.2%,·,0.398µM*,0.501µM*,-2.7%
Cc1sc(N/N=C/c2cccnc2)nc1-c1ccc(Cl)cc1,-0.6%,?,1.8%,-4.0%,0.4%,-26.0%
Cc1ccccc1CNC(=O)CCS(=O)(=O)c1cc2c3c(c1)CCN3C(=O)CC2,-1.1%,·,·,·,·,·
COc1ccc(CNC(=O)c2cc3c(=O)[nH]c4ccccc4c3n2C)c(OC)c1,-6.5%,·,·,·,·,2.7%
O=C(Nc1ccon1)c1cc2c(s1)CCCC2,3.01µM*,1.3µM*,·,1.12µM*,1.41µM*,6.31µM*
COCCNC(=O)CSc1ccc(-c2nc3ccccc3[nH]2)cn1,?,0.7%,3.2%,4.5%,-6.3%,·
N#CCCN/N=C(/Cc1nc2ccccc2[nH]1)c1cccc(Cl)c1,?,0.2%,1.5%,19.0%,10.8%,0.562µM*
COc1ccc(Cn2c(C(=O)O)c(CNCc3ccc(SC)cc3)c3ccc(OC)cc32)cc1,-2.8%,·,·,·,·,·
CC(=O)Oc1ccc2nc(/C=C/c3ccc(C=O)cc3)oc(=O)c2c1,?,3.3%,-0.5%,-1.8%,-4.4%,·
CN(C)c1cc[n+](CC(=O)c2ccc(-c3ccccc3)cc2)cc1,0.3%,-12.4%,7.08µM*,-17.9%,-23.6%,-99.8%
Cc1cnn(-c2cc(N/N=C/c3ccccc3F)ncn2)c1,-8.3%,?,1.5%,20.5%,22.7%,-5.9%
N/C(=N\OC(=O)c1ccc2ccccc2c1)c1cccc([N+](=O)[O-])c1,1.9µM*,?,5.3%,12.2%,26.4%,13.9%[1.84 µM]
COc1ccc(-c2c(C)c3ccc(O)cc3oc2=O)cc1,15.1µM*,13.4%[9.26 µM],-4.1%,13.8%,?,·
COc1cccc(N=c2oc3ccc(OC)cc3cc2-c2nc3ccccc3[nH]2)c1,19µM*,·,-8.0%,·,·,?
Cc1ccc(C)c(Cn2cc(S(=O)(=O)c3ccc(Cl)cc3)c(=O)c3cc(F)ccc32)c1,6.4%,·,·,·,·,0.9%
CCN(CC)CCCNC(=O)CN1C(=O)COc2ccc(S(=O)(=O)N3CCC(C)CC3)cc21,0.0%,·,·,·,·,11.1%
Cc1ccnc(NC(=O)c2ccc(OCC3CCCO3)cc2)c1 (configuration not stated),0.953µM*,?,-21.4%,0.126µM*,0.282µM*,·
O=C(O/N=C1\CCS(=O)(=O)c2sccc21)c1ccc(F)cc1,?,0.0%,8.6%,-4.9%,-1.4%,2.8%
CN(C)Cc1c(-c2ccc(Cl)cc2)nc2ccccn12,12µM*,?,2.0%,?,?,12.6µM*
SMILES,FLuc counter,ELG1 genotoxic,uPA generation,Rab9 prom act,NPC1 promoter act,SMN2 splice enh
O=C(NCc1ccco1)c1cc2ccccc2o1,?,7.8%,0.2%,1.5%,11.1%,8.7%
COC(=O)C1(Cc2ccccc2)C=C2C(=C(C(C)C)C(=O)C2C)CN1 (configuration not stated),·,·,·,·,·,-33.9%
Cc1ccc2c(c1)c(=O)c(C(=O)c1ccc3c(c1)OCO3)cn2Cc1ccc(Cl)cc1,-4.7%,·,·,·,·,3.0%
COc1ccc(N2C(=O)c3ccccc3NC2(C)C)cc1,-2.5%,-1.6%,-6.1%,?,?,8.91µM*
O=C(Cn1nnc(-c2ccc(N3CCOCC3)cc2)n1)OC1CCCCC1,12µM*,-3.1%,1.1%,2.8%,-5.7%,-25.6%
CC(C)C(NC(=O)c1ccc(Cl)cc1)C(=O)NC1=NCCS1 (configuration not stated),3.9%,-0.1%,1.7%,0.0%,-2.3%,-3.5%
CCOc1ccc(C(=O)C(CCC(CN(C)C)C(=O)c2ccc(OCC)cc2)CN(C)C)cc1 (configuration not stated),3.2%,-16.3%,1.12µM*,-33.5%,-22.3%,-106.6%
Cc1ccc(S(=O)(=O)N2CCc3cc(C(=O)N(C)Cc4ccccc4)ccc32)cc1,-11.5%,·,·,·,·,-26.8%
COc1ccc(N=C2O/C(=C/c3sc(=S)n(CC4CCCO4)c3O)N=C2C#N)cc1 (configuration not stated),2.39µM*,-7.8%,-12.6%,6.7%,12.5%,·
Cc1cc(N/N=C/c2ccc(O)cc2O)nc(N2CCOCC2)n1,7.57µM*,3.7%,2.1%,-4.0%,-2.6%,·
O=C(Nc1cccc2ccccc12)c1ccccc1,13.5µM*,?,0.5%,3.55µM*,?,-2.0%[9.22 µM]
COc1ccc(OCCSc2nc(N)cc(=O)[nH]2)cc1,-10.6%,0.5%,4.5%,-2.3%,-2.0%,·
CCOc1ccc(/C=C2\SC(=S)NC2=O)cc1OC,12µM*,11.8%,-7.4%,0.3%,5.1%,·
CN1CCN(CC(=O)N(C)c2nc(-c3ccccc3)cs2)CC1,15.1µM*,?,-1.6%,2.82µM*,3.98µM*,-34.5%
COc1ccc(-c2cc(OC(=O)c3ccc(Cl)cc3)c3c(C)oc(C)c3c(=O)c2)cc1,?,·,·,·,·,-5.0%
Brc1ccc(COc2ncnc3ccccc23)cc1,1.0%,0.3%,-2.7%,11.8%,0.6%,5.6%
Cc1ccc(-c2csc3nc(C)n(-n4c(C)ccc4C)c(=O)c23)o1,?,-0.9%,-3.5%,1.1%,-2.2%,-9.7%
CN(C)c1nc(NCc2ccccc2)nc(N/N=C/c2ccc(Br)cc2)n1,-0.8%,6.8%,13.1%,-15.7%,-2.3%,2.8%
O=C1CC(c2ccc(Br)cc2)c2c(ccc3ccccc23)N1 (configuration not stated),-18.3%,·,·,·,·,-3.6%
Cc1c(C(=O)Nc2cccc([N+](=O)[O-])c2)csc1-c1ccccc1,0.849µM*,?,-4.8%,1.26µM*,0.708µM*,28.2µM*
Cc1cc(OCC(=O)Nc2cccc(S(=O)(=O)NC3=NCCCCC3)c2)ccc1Cl,16.9µM*,-4.7%,-13.0%,-0.2%,-0.4%,-14.2%
O/N=C/c1ccc2ccccc2n1,?,?,2.5%,2.82µM*,?,·
COC(=O)[C@@]1(C)[C@H]2C(=O)N(Cc3ccccc3)C(=O)[C@H]2[C@H]2CN(C)C(=NC3CCCCC3)N21,·,-1.6%,7.4%,·,·,·
